Wnt act – activators of Wnt/beta-catenin signaling. Wnt/beta-catenin reporter cell assay, activator, plate reader. activation, % at 9.35 µM. 1.2% of 300,000 active; in the data active = activation above about 30%, passing the limit was not always enough; inconclusive = no clear call, values can overlap the other calls;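 note: 0% = neutral control wells and 100% = positive control wells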
MITF act – increases MITF-driven TRPM1 promoter luciferase signal | AID 588334 | activation, % at 12.5 µM | 0.75% of 300,000 active | SK-MEL-5 TRPM1-promoter luciferase, 24 h; % of positive control, neutral wells = 0;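 active = mean activation of at least 80% with every replicate also reaching 80%; inconclusive = mean reaches 80% but some replicate falls short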;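 note: 0% = neutral control wells and 100% = parthenolide positive control wells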
Vif imaging – blocks HIV Vif function | inhibition, % at 7.49 µM | 0.35% of 340,000 active | HEK293T cells, Vif self-association by quenched fluorescence, imaging, 24 h; in the data active = inhibition above about 50%, passing the limit was not always enough; inconclusive = no clear call, values can overlap the other calls; inactive = below about 31%
Glyco luc inh – N-linked glycosylation inhibition; reporter increase, % at 12.5 µM; D54 ERlucT glycosylation luciferase reporter, 24 h; percent of 100 nM tunicamycin response; 0.23% of 360,000 active; AID 588692;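 active = mean luciferase reporter signal, scaled so untreated is 0 and the glycosylation-blocking control 100, at or above a set limit in every replicate; inconclusive = mean reaches the limit but not every replicate does; inactive = mean below the limit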;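 note: luciferase carries N-glycosylation sites so blocking glycosylation raises the light; 0% = median of neutral control wells and 100% = median of 100 nM tunicamycin wells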
PfHsp90 set2 – inhibits growth of yeast expressing Plasmodium falciparum Hsp90; S. cerevisiae expressing PfHsp90, BacTiter-Glo ATP, 48 h; yeast lacking PDR1 and PDR3 efflux regulators; inhibition, % at 9.4 µM; 0.32% of 310,000 active; AID 504621;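 active = every replicate shows inhibition above about 80%, whatever the replicate mean, limit read from the data; inconclusive = mean inhibition reaches the set limit but some replicate falls short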;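 note: 0% = DMSO neutral controls and 100% = 20 µM radicicol positive controls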
esBAF inh – SWI/SNF esBAF complex inhibition; mouse ES cells, Bmi1-luciferase knock-in reporter, 24 h; 100% = twice the neutral-well signal; reporter increase, % at 12.5 µM; 2% of 350,000 active; in the data active = activation above about 40%; inconclusive = no clear call, values can overlap the other calls;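 note: 0% = median of the plate's neutral control wells and 100% = double that signal; a rise in the Bmi1 reporter signal indicates esBAF inhibition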
* = called active by the depositor; ? = inconclusive; . = no result shown. Sampled rows, rich in hits. Any-hit rate of the full collection: about 3%.

SMILES	Wnt act	MITF act	Vif imaging	Glyco luc inh	PfHsp90 set2	esBAF inh
CCOc1cc(NC(=O)C2CCCCC2)c(OCC)cc1NC(=O)c1ccccn1	-2	1	-11	-1	-7	-6
CS(=O)(=O)c1ccc2nc(NC(=O)C3CCCO3)sc2c1 (stereo not drawn)	1	5	1	3	-2	.
C=CCOc1ccc(/C=N/Nc2ccccn2)cc1OC	-1	?	4	2	17	64*
CC1=NOC(=O)/C1=C/c1ccc(-c2ccc(Cl)cc2)o1	.	-99	2	12	105*	-82
COc1cccc(-c2nc(-c3ccc(Br)o3)no2)c1	45*	51	-3	-11	-12	.
Cc1cc(NCCCn2ccnc2)n2nc(C)c(-c3ccccc3)c2n1	16	66	-2	?	-3	47*
COc1ccc(O)c(/C=N/N2CCCCC2)c1	33*	30	-8	0	-6	6
CC(C)(C)c1cc(NCc2ccccn2)n2ncc(-c3ccccc3)c2n1	12	45	1	-5	108*	.
O=c1cc(-c2ccsc2)oc2ccc(-c3ccc4cc[nH]c4c3)cc12	23	115*	-6	2	.	59*
COc1ccc(NC(=O)Nc2cc(C)ccn2)cc1	44*	9	-2	-18	8	-67
NNc1cc2c(nn1)CCN(C(=O)c1ccccc1)C2	-3	.	-5	1	.	.
CCOC(=O)N1CCC(NC(=O)c2ccc3c(Cl)c4c(nc3c2)CCCC4)CC1	-4	.	-3	8	-31	11
CN(C)c1ccc(C(=O)OCC(=O)N2CCCC2)cc1	5	36	18	1	-7	34
Cn1c(SCc2c(Cl)cccc2Cl)nnc1-c1cccs1	.	36	-16	4	-6	48*
C#CCn1c(=NC(=O)c2cccs2)sc2cccc(OC)c21	13	2	-6	-1	-2	54*
COc1cc2ccccc2nn1	3	5	1	1	14	.
CCOC(=O)CSc1ccc(-c2nc3cc(C)c(C)cc3[nH]2)cn1	.	30	8	-6	-37	-1
Oc1ccccc1C1=NN(c2ccccc2)C(c2ccc(F)cc2)C1 (stereo not drawn)	3	9	-6	-5	-15	0
Cc1cccnc1NC(=S)NC(=O)c1oc2ccccc2c1C	25	60	-2	1	7	74*
O=C(Nc1ccc(Br)cn1)c1cccc2ccccc12	-7	.	-5	18	6	.
Cn1cc(-c2coc3c(C(=O)Nc4ccccc4)cccc23)cn1	4	.	-5	4	.	8
CCOC(=O)c1[nH]c2ccc(F)cc2c1NC(=O)c1ccccc1C(=O)O	18	28	10	-3	5	54*
COc1cccc(-c2nc(-c3ccncc3)no2)c1	35*	27	-9	-4	3	.
COc1ccccc1CNC(=O)C1CCC(CNS(=O)(=O)c2cccs2)CC1 (stereo not drawn)	-4	-1	55*	-3	-12	7
COc1ccc(OC)c(S(=O)(=O)N2CCCC(C(=O)NCc3cccnc3)C2)c1 (stereo not drawn)	-2	-2	60*	0	4	1
SMILES	Wnt act	MITF act	Vif imaging	Glyco luc inh	PfHsp90 set2	esBAF inh
Cc1c(C(=O)OC2CCCCC2)[nH]c2c1C(=O)CC(C)(C)C2	-2	53	-4	-3	-23	37
Cc1nn(-c2ccccc2)nc1C(=O)NNC(=O)c1cccc2ccccc12	-1	-13	8	2	12	-3
COc1ccc(CNC(=O)C(c2ccncc2)N(C(=O)Cc2cccs2)c2ccc(C)cc2)cc1 (stereo not drawn)	.	1	3	-1	-9	130*
Cc1noc(C(=O)Nc2ccc3c(c2)OCO3)c1Cl	12	55	.	3	0	51*
CC1C/C(=C/c2cccs2)C(=O)/C(=C/c2cccs2)C1 (stereo not drawn)	2	15	-1	1	-12	.
C[N+](C)(C)CC(O)CC(=O)O (stereo not drawn)	-2	2	116*	-1	-3	12
COc1ccc(-c2cc(C(=O)NC3CCCC3)c3ccccc3n2)cc1OC	-2	1	-12	1	34	6
O=C1c2ccccc2CCc2ccccc21	-1	17	13	-1	.	9
COc1ccccc1C1CC(c2cccs2)=Nc2ccccc2S1 (stereo not drawn)	41*	3	4	-1	23	53*
COc1cccc(C(=O)Nc2ccc3c(C)cc(=O)oc3c2)c1	33*	20	2	-15	17	34
N/C(=N\OC(=O)Cc1cccc2ccccc12)c1ccccn1	42*	79	7	-2	-1	.
O=[N+]([O-])c1cccc(-c2csc(Nc3ccccc3)n2)c1	9	44	-9	2	-11	52*
CC(C)NC(=O)N(C)C[C@H]1Oc2cc(-c3cccnc3)ccc2S(=O)(=O)N([C@@H](C)CO)C[C@@H]1C	.	.	.	.	.	1
N#C/C(=C\c1ccc(-c2ccccc2C(=O)O)o1)c1nc2ccccc2[nH]1	2	2	29	2	-4	14
CCCOc1ccc(OCCSc2ncccn2)cc1	.	69	-14	-8	-9	.
O=C(Nc1ccn(Cc2ccc(Cl)cc2)n1)c1ccccc1	35*	?	-4	-2	1	56*
O=S(=O)(Nc1ccc2c(c1)OCCO2)c1cccc2cccnc12	.	3	.	-3	-27	-4
COc1cc2c(C(=O)N3CCN(C)CC3)c(C)oc2cc1Br	.	4	4	0	.	-8
COc1ccc([N+](=O)[O-])c(S(=O)(=O)c2ccc(Cl)cc2)n1	-5	.	-33	-13	109*	.
Cc1cc(N2CCN(C(=O)c3ccco3)CC2)n2ncc(-c3ccccc3)c2n1	0	.	-10	-3	124*	50*
CCOC(=O)c1ccc(NC(=O)N2CCc3ccccc3C2)cc1	4	22	-14	2	8	9
Cc1cccc2cc(-c3nc4c(C)cccn4c3NCc3ccco3)c(=O)[nH]c12	-1	-5	-5	1	12	7
O=C(CSc1nnc(C2CC2)n1Cc1ccccc1)NCc1ccccc1	-6	.	2	1	.	-7
COc1ccc2[nH]c(C)c(CN3CCCCC3)c(=O)c2c1	-3	10	0	2	19	.
Fc1ccc(-n2nnc(-c3ccccc3Br)n2)cc1	-1	9	4	1	-11	2
CCOC(=O)c1ccc(N/C=C/C(=O)c2ccc(OC)c(OC)c2)cc1	.	-2	2	1	14	12
O=C(Nc1ccccc1)C1=C[C@@H](C2CC2)C[C@@H](OCCCCO)O1	?	36	-4	-4	1	67*
C[C@@H]1CCCCO[C@@H](CN(C)C(=O)c2ccncc2)[C@@H](C)CN([C@@H](C)CO)C(=O)c2cc(NS(=O)(=O)c3ccc(Cl)cc3)ccc2O1	.	.	.	.	.	-4

Compound activity: PubChem BioAssay, Broad Institute
